# Measurements from PubChem BioAssay (NCI).
# The panel holds about 83,000 compounds, 20% with a hit somewhere; the sample as a whole holds those more often.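 Assay: single dose, 48 h. Readout: percent growth (0 = no net growth; negative = cell death). Active: <10.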 Unmarked numbers belong to inactive results. The source made the active and inactive calls.
# Experiments:
# Experiment in all cases: NCI-60 one-dose screen, 48 h (100 = growth as untreated, 0 = no growth, -100 = all killed)
# Conditions in all cases: 10 µM unless noted
# NCI-H23 lung = tested on: NCI-H23 lung
# NCI-H226 lung = tested on: NCI-H226 lung
# NCI-H322M lung = tested on: NCI-H322M lung
# HOP-62 NSCLC = tested on: HOP-62 NSCLC
# NCI-H460 lung = tested on: NCI-H460 lung
# HOP-92 NSCLC = tested on: HOP-92 NSCLC
# NCI-H522 lung = tested on: NCI-H522 lung
# A549/ATCC NSCLC = tested on: A549/ATCC NSCLC
# 786-0 renal = tested on: 786-0 renal
# COLO 205 colon = tested on: COLO 205 colon
# DU-145 prostate = tested on: DU-145 prostate
# K-562 leukemia = tested on: K-562 leukemia
# MALME-3M melanoma = tested on: MALME-3M melanoma
# MDA-MB-231 breast = tested on: MDA-MB-231 breast
# RXF 393 renal = tested on: RXF 393 renal
# SF-268 CNS = tested on: SF-268 CNS
# SF-295 CNS = tested on: SF-295 CNS
# SF-539 CNS = tested on: SF-539 CNS
# UACC-257 melanoma = tested on: UACC-257 melanoma
# M14 melanoma = tested on: M14 melanoma
Compound,growth (NCI-H23 lung),growth (NCI-H226 lung),growth (NCI-H322M lung) [%],growth (HOP-62 NSCLC),growth (NCI-H460 lung),growth (HOP-92 NSCLC),growth (NCI-H522 lung),growth (A549/ATCC NSCLC),growth (786-0 renal),growth (COLO 205 colon),growth (DU-145 prostate) [%],growth (K-562 leukemia) [%],growth (MALME-3M melanoma),growth (MDA-MB-231 breast),growth (RXF 393 renal),growth (SF-268 CNS) [%],growth (SF-295 CNS),growth (SF-539 CNS),growth (UACC-257 melanoma),growth (M14 melanoma)
CC1(C)c2[nH]c3ccccc3c2C[C@]2(C)[C@H]3C(=O)C=C4[C@@H]5C[C@@](C)(C(N)=O)CC[C@]5(C)CC[C@@]4(C)[C@]3(C)CC[C@@H]12,72.5%,73.2%,66.4,85.3%,69.4%,55.4%,68.7%,65.8%,75%,46.7%,92.2,31.3,79.3%,74.1%,70.5%,69.1,82.9%,92.8%,83.2%,80.2%
CCN(CC)CCn1c(=O)c2cc(OC)c(OC)cc2c2ccc3cc4c(cc3c21)OCO4,19.5%,1.83% (active),41,21.9%,6.21% (active),52.6%,34.9%,39.4%,11.4%,30.2%,24.1,33.4,17.2%,54.8%,8.86% (active),35.6,24.5%,-7.07% (active),41.3%,10.6%
N#CC1=C(N)Oc2c(ccc3ccccc23)C1c1ccccc1Cl (centres undefined),30.9%,69.3%,54.7,49.9%,5.27% (active),80.6%,-7.02% (active),22.4%,27.7%,-1.64% (active),17.1,–,52%,9.2% (active),17.9%,51,8.26% (active),-13.5% (active),60.1%,12.5%
COc1cc2cc(Oc3cccc(NC(=O)Nc4cc(C(F)(F)F)cc(C(F)(F)F)c4)c3)c(C)nc2cc1OC,2.28% (active),-10.2% (active),14.9,-54.1% (active),7% (active),-25.4% (active),-33.4% (active),5.93% (active),-16.6% (active),-81.2% (active),19.5,–,-3.13% (active),-36.1% (active),-24.5% (active),15.3,-59.2% (active),-40.9% (active),-4.68% (active),9.04% (active)
COc1cc(NCCCCCNC(C)(C)C)c2ncccc2c1,93.1%,86.5%,93.3,92.7%,111%,79.4%,67.8%,88.1%,95.6%,110%,112,–,107%,89.8%,97.4%,105,77.5%,99.7%,133%,104%
CN1[C@@H]2CC[C@H]1/C(=C\c1ccccc1)C(=O)/C2=C/c1ccccc1,29.7%,45.8%,51.2,95.8%,13.8%,84.3%,48.2%,45.3%,45.3%,12.9%,14.1,–,72.8%,47.6%,43.4%,38.3,32.8%,43.1%,42.8%,43.4%
COc1ccc(/C=C/c2nc(Nc3ccc(S(=O)(=O)Nc4cc(C)on4)cc3)c3ccccc3n2)cc1,81.3%,65.9%,37.3,57.7%,53.9%,46%,63.5%,39.1%,87.9%,48.6%,77.3,–,112%,62.1%,113%,76.4,54.6%,88.7%,77.5%,39.9%
N#C/C(=C\c1c(-c2ccccc2)[nH]c2ccccc12)C(=O)c1ccc(Cl)cc1,36.9%,69%,61.8,41.4%,18.2%,55.2%,35.3%,48.8%,44.6%,41.6%,28.3,–,37.2%,49.9%,29.2%,51.4,32.1%,-39.7% (active),68.2%,41%
